We go through 75 compounds from PubChem BioAssay AID1981 (Southern Research Specialized Biocontainment Screening …, 2009).

SMILES strings stand for the structures. The campaign covered roughly 2,200 compounds. About 480 (22%) were called active. No rule for the calls is given here. Not all results are given here. Results with a measured potency or affinity are listed apart.

The experiment is described as follows: S. Typhimurium GFP fluorescence dose response in modified counterscreen for PhoP regulon inhibitor project (AID 1981). As to conditions: 4 h; series mostly up to 150 µM.
As to `COc1ccc(OCCSc2nnc(-c3ccc(OC)cc3)n2N)cc1`, the outcome was inactive.

As to `O=C(CC(NS(=O)(=O)c1ccc(Cl)cc1)c1ccco1)N1CCc2ccccc21` (stereo not given), the outcome was inactive.

Take `Cc1cc(-c2nnc(-c3ccccc3)c(-c3ccccc3)n2)c(C)o1`: the compound was called inactive. For the compound `CO/N=C\CC(=O)Nc1ccc(F)cc1`, the outcome was inactive.

For `Cc1ccc(NC(=S)NCc2cccnc2)cc1`, the compound was called inactive. In the case of `Oc1ccc(/C=N/NC(=S)Nc2cccnc2)c(O)c1` it was “inactive”. In the case of `COc1cccc(NC(=O)NCCCN2CCN(c3ccc(F)cc3)CC2)c1` it was “inactive”; in that of `Cc1ccc(-n2c(C)cc(-c3csc(N)n3)c2C)cc1`, “inactive”.

With `CCOc1ccc(C(=O)NC(=S)Nc2ccc(N3CCCCC3)cc2)cc1[N+](=O)[O-]`, the outcome was inactive. As to `CCOc1ccc(C(=O)Nc2ccccc2CC)cc1[N+](=O)[O-]`, the result was inactive.

With `CCOc1ccc(CSC(=N)N)cc1[N+](=O)[O-]`, the compound was classed as inactive.

With `CC(C)NC(=O)/C(=N\O)c1ccccc1`, the result was inactive. Regarding `Cc1ccc(Oc2nnc(-c3ccccc3)c3ccccc23)cc1`, the outcome was inactive. In the case of `CCn1c(SCC(=O)N2CCCCC2)nc(O)cc1=O` it was “inactive”; in that of `Cc1ccc(Nc2cc(=O)[nH]c(=O)[nH]2)c(C)c1`, “inactive”. The value for `CCn1c2ccccc2c2cc(C3N=C(N)Nc4nc5ccccc5n43)ccc21` (stereo not given) was “inactive”; that for `CCn1cc(C(=O)O)c(=O)c2cc(OC)ccc21` was “inactive”.

On to `COc1ccc(Oc2coc3cc(OC(=O)c4cccs4)ccc3c2=O)cc1`, for which the compound was classed as inactive. The value for `CCOC(=O)c1ccc(NC(=O)Nc2cc(C)on2)cc1` was “inactive”; that for `COC(=O)C1C(=O)C=C(N2CCOCC2)CC1(C)C` (stereo not given) was “inactive”; that for `O=C(CNC(=O)OCc1ccccc1)NCC(=O)N1CCCC1C(=O)OCc1ccccc1` (stereo not given) was “inactive”.

In the case of `COc1ccc(C2=C(Nc3ccc(C)cc3)c3ccccc3C2=O)cc1`, the call was inactive. In the case of `O=c1c(Cl)c(Cl)cnn1Cc1ccccc1Cl` it was “inactive”; in that of `N=c1sccn1CC(=O)Nc1ccccc1Oc1ccccc1`, “inactive”; in that of `CC(=O)N1CCC(N(CCN2CCOCC2)C(=S)Nc2cccc(C)c2C)CC1`, “inactive”. The value for `CCCNC(=O)COC(=O)CCC(=O)c1ccc(F)cc1` was “inactive”; that for `NC(=NCc1ccc2c(c1)OCO2)NC(=O)c1ccccc1` was “inactive”; that for `O=C(CN1CCCCC1)Nc1cccc2c1OCO2` was “inactive”. In the case of `O=C(Nc1ccc2oc(-c3ccc(Cl)c(Cl)c3)nc2c1)c1ncn[nH]1` it was “inactive”.

On to `CCOC(=O)C1=C(C)Nc2nc3ccccc3n2C1c1cccs1` (stereo not given), for which the outcome was inactive. Regarding `COc1ccc(-c2nc3ccccc3c(=O)n2-c2nccs2)cc1`, the call was inactive. The value for `Brc1cccc(CNc2nc3ccccc3n2CCN2CCCCC2)c1` was “inactive”; that for `CC(=O)N1C(=O)C2(C(C#N)=C(N)Oc3c2c(C)nn3-c2ccccc2)c2ccccc21` (stereo not given) was “inactive”; that for `CCCCn1cnc2c(cnn2-c2ccc(F)cc2)c1=O` was “inactive”. Regarding `CC(NC(=O)C1(C)CC1(Br)Br)C(C)(C)C` (stereo not given), the result was inactive. In the case of `Cc1ccc(C(=O)C(OC(=O)COc2ccccc2C)c2ccccc2)cc1` (stereo not given) it was “inactive”; in that of `Cc1ccc(C(=O)NNc2c3ccccc3nc3ccccc23)cc1`, “inactive”; in that of `O=C(NCCc1ccccc1)c1ccc2nc(-c3ccco3)c(-c3ccco3)nc2c1`, “inactive”. Turning to `C=CCOc1ccccc1CNCCCN1CCOCC1`, the call was inactive.

Consider `O=c1[nH]c(NCc2ccco2)nnc1Cc1ccccc1Cl`, for which the call was inactive. The value for `O=C(NNc1c2ccccc2nc2ccccc12)c1cccc(O)c1` was “inactive”. For the compound `Nc1cc(N)cc(-c2nc3ccccc3[nH]2)c1`, the compound was called inactive. As to `COc1ccc(S(=O)(=O)n2nc(OC(=O)c3cccs3)cc2N)cc1`, the outcome was inactive.

With `CC(=O)C1=C(C)NC(SCSc2ccccc2)=C(C#N)C1c1cccnc1` (stereo not given), the compound was classed as inactive.

With `COC(=O)CCC(=O)Nc1ccc(Cl)c(Cl)c1`, the compound was called inactive.

For the compound `S=C(Nc1ccc(Cl)c(Cl)c1)N1CCOCC1`, the call was inactive. The value for `CCC(Sc1ncccc1C(=O)OC(C)C)C(=O)N1CCOCC1` (stereo not given) was “inactive”; that for `O=C(CSc1ccc2c(c1)OCCO2)NCCc1ccc(Cl)cc1Cl` was “inactive”; that for `CCOC(=O)/C(=C/C=C/c1ccccc1)NC(=O)c1ccccc1` was “inactive”. In the case of `Cc1[nH]c2ccccc2c1/C=N/O` it was “inactive”; in that of `COc1ccc2[nH]c(S(=O)Cc3ncc(C)c(OC)c3C)nc2c1` (stereo not given), “inactive”. In the case of `Oc1ccc(-c2n[nH]c(=S)n2-c2ccc3c(c2)OCCO3)c(O)c1` it was “inactive”.

As to `Cc1ccc(Nc2nc(CSc3nnc(-c4cccnc4)n3-c3ccccc3F)cs2)cc1`, the outcome was inactive. In the case of `COc1ccc(OC)c(S(=O)(=O)N(C)CC(=O)N2CCc3ccccc3C2)c1` it was “inactive”. The value for `COc1cc(C)nc(Nc2nc(C)c(C(C)=O)s2)n1` was “inactive”; that for `COC(OC)c1nc(SCC(=O)Nc2cccc(Cl)c2)ncc1C(=O)O` was “inactive”. The value for `CCN(CC)c1ccc(/C=N/NC(=S)NCc2ccccc2)c(O)c1` was “inactive”; that for `CN(c1cccc(Cl)c1)S(=O)(=O)c1cccc(C(=O)Nc2nc3ccccc3[nH]2)c1` was “inactive”. Consider `C#CCn1cc(/C=N/Nc2nc3ccccc3[nH]2)c2ccccc21`, for which the call was inactive. In the case of `C(=C\c1ccccc1)/C=N/Nc1nc2ccccc2[nH]1` it was “inactive”.

As to `CN1CCN(S(=O)(=O)c2ccc(-c3ccccc3)cc2)CC1`, the result was inactive. In the case of `COc1ccc(C2=Nc3cccc4cccc(c34)N2)cc1` it was “inactive”. Consider `Cc1ccc(CNC(=O)c2cccc(S(C)(=O)=O)c2)cc1`, for which the call was inactive. In the case of `COc1ccc(-c2nnc(SCC(=O)NCc3ccco3)o2)cc1` it was “inactive”; in that of `Cc1ccc(S(=O)(=O)NCCC(=O)OCn2nnc3ccccc3c2=O)cc1`, “inactive”; in that of `CN1/C(=C/C=N/NC(=O)c2ccc([N+](=O)[O-])cc2)C(C)(C)c2ccccc21`, “inactive”.

On to `CN1/C(=C/C2CC(=O)N(c3cccc4ccccc34)C2=O)C(C)(C)c2ccccc21` (stereo not given), for which the result was inactive. In the case of `COC(=O)c1cc(C#N)c(Oc2cccc(C)c2C)nc1C` it was “inactive”.

Turning to `Cc1c(/C=C/C(=O)c2ccccc2)cnn1C`, the compound was called inactive. In the case of `O=C1c2ccccc2C2=Nc3ccccc3SC(c3cccc(F)c3)C12` (stereo not given) it was “inactive”. The value for `Cn1c(N)c(C(=O)COC(=O)C2CCCCC2)c(=O)n(C)c1=O` was “inactive”; that for `COc1ccccc1NCCC(=O)OCC(=O)NC1CCCCCC1` was “inactive”. The value for `O=c1c2ccccc2nc(-c2ccco2)n1-c1nccs1` was “inactive”; that for `CNc1nc(Sc2ccccc2)cc(C(F)(F)F)n1` was “inactive”.

Turning to `CC(=O)Nc1c(C#N)c(C(C)(C)C)cn1C`, the outcome was inactive.
